Structures are written as SMILES. Several values for one entry are separate records, joined by “and”; a condition that tells them apart may be missing. Equal entries are not always repeated. Inconclusive results are not listed. Where a structure was tested more than once in an assay, its records may differ in their call. Activity calls are given as the source filed them. The call rests on the fitted dose curve; in most records, active means well fitted curve in the direction sought with a large enough effect in the repeat runs; inconclusive means weak or mixed curves; inactive means no such curve, though single readings can be large; an effect the other way counts as inactive or inconclusive.

The results in this text go back to PubChem BioAssay (Tox21).

Experiment [1] is described as follows: A CellTox Green Cytotoxicity Assay to monitor cytotoxicity in HEK293 cells - 40 hour (AID 1224871). Further: nearly all actives have a fitted effect of over 45% in size. Further: potency means the concentration at half of the fitted maximal effect. Put shortly: (§1)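 Each value comes from one timepoint of a single continuous run in which HEK293 cells with CellTox Green were exposed to compound for up to 40 h at 37 C, dye fluorescence rising with cell death.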
A short description of experiment [2]: qHTS RealTime-Glo MT Cell Viability Assay in HEK293 cells - 16 hour (AID 1224872). Further: top concentration of the series differs between compounds; nearly all actives have a fitted effect of over 50% in size. Put shortly: (§2)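 HEK293 cells seeded with NanoLuc/prosubstrate reagent, rested 5 h at 37 C, then dosed and kept at 37 C up to 40 h. Nonlytic real-time luminescence from viable cells read at 0, 8, 16, 24, 32 and 40 h.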
(In general: In qHTS, concentration-response curves come from the screen itself.)

Experiment [3] can be described thus: qHTS RealTime-Glo MT Cell Viability Assay in HepG2 cells - 8 hour (AID 1224873). Further: nearly all actives have a fitted effect of over 55% in size. The essentials: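 HepG2 cells mixed with RealTime-Glo MT reagents (NanoLuc plus cell-permeant prosubstrate) were seeded at 600 cells/well, incubated 5 h at 37 C/5% CO2, then pinned with compounds in DMSO; nonlytic luminescence tracked viability during 40 h treatment.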
The nature of experiment [4]: A CellTox Green Cytotoxicity Assay to monitor cytotoxicity in HEK293 cells - 24 hour (AID 1224875). Further: series mostly up to about 77 µM; nearly all actives have a fitted effect of over 45% in size. Put shortly:
as §1

Experiment [5] can be described thus: A CellTox Green Cytotoxicity Assay to monitor cytotoxicity in HepG2 cells - 16 hour (AID 1224876). Further: nearly all actives have a fitted effect of over 45% in size. The essentials:
(§3)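 Continuous culture of HepG2 cells with a membrane-impermeant DNA dye; rising fluorescence marks dead cells. Compound exposure lasted up to 40 h at 37 C, with reads every 8 h from 0 h.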

Experiment [6] is described as follows: qHTS RealTime-Glo MT Cell Viability Assay in HepG2 cells - 32 hour (AID 1224877). Further: nearly all actives have a fitted effect of over 55% in size. The essentials: (§4)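 HepG2 cells (600/well) were dispensed with RealTime-Glo reagents, incubated 5 h at 37 °C, then treated with compounds in DMSO for up to 40 h. Nonlytic NanoLuc luminescence reflecting viable cells was read at each stated time point.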
A short description of experiment [7]: A CellTox Green Cytotoxicity Assay to monitor cytotoxicity in HepG2 cells - 24 hour (AID 1224878). Further: nearly all actives have a fitted effect of over 45% in size. Put shortly: as §3
Experiment [8] in a line: A CellTox Green Cytotoxicity Assay to monitor cytotoxicity in HepG2 cells - 40 hour (AID 1224879). Further: nearly all actives have a fitted effect of over 40% in size. Put shortly:
as §3

A short description of experiment [9]: qHTS RealTime-Glo MT Cell Viability Assay in HEK293 cells - 0 hour (AID 1224880). Further: nearly all actives have a fitted effect of over 45% in size. Further: potency means the concentration at half of the fitted maximal effect. The essentials:
(§5)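 qHTS format; HEK293 cells with NanoLuc/prosubstrate reagent, 37 C/5% CO2 for 5 h pre-dosing; compounds 23 nL in DMSO; luminescence at each time point reflects viable cells.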

Experiment [10] can be described thus: A CellTox Green Cytotoxicity Assay to monitor cytotoxicity in HEK293 cells - 32 hour (AID 1224881). Further: nearly all actives have a fitted effect of over 40% in size. Further: potency means the concentration at half of the fitted maximal effect. The essentials: as §1
Experiment [11] is described as follows: A CellTox Green Cytotoxicity Assay to monitor cytotoxicity in HepG2 cells - 0 hour (AID 1224882). Further: nearly all actives have a fitted effect of over 35% in size. Put shortly:
as §3

A short description of experiment [12]: A CellTox Green Cytotoxicity Assay to monitor cytotoxicity in HepG2 cells - 32 hour (AID 1224883). Further: nearly all actives have a fitted effect of over 50% in size. The essentials: as §3
The nature of experiment [13]: A CellTox Green Cytotoxicity Assay to monitor cytotoxicity in HEK293 cells - 8 hour (AID 1224884). Further: nearly all actives have a fitted effect of over 35% in size. The essentials:
as §1

The nature of experiment [14]: qHTS RealTime-Glo MT Cell Viability Assay in HepG2 cells - 16 hour (AID 1224885). Further: nearly all actives have a fitted effect of over 50% in size. The essentials:
as §4

The nature of experiment [15]: qHTS RealTime-Glo MT Cell Viability Assay in HEK293 cells - 24 hour (AID 1224886). Further: nearly all actives have a fitted effect of over 50% in size. Further: potency means the concentration at half of the fitted maximal effect. The essentials:
as §2

The nature of experiment [16]: qHTS RealTime-Glo MT Cell Viability Assay in HEK293 cells - 8 hour (AID 1224887). Put shortly:
as §5

The nature of experiment [17]: qHTS RealTime-Glo MT Cell Viability Assay in HepG2 cells - 0 hour (AID 1224889). Further: nearly all actives have a fitted effect of over 50% in size. Further: potency means the concentration at half of the fitted maximal effect. Put shortly:
as §4

Experiment [18] in a line: A CellTox Green Cytotoxicity Assay to monitor cytotoxicity in HepG2 cells - 8 hour (AID 1224890). Further: nearly all actives have a fitted effect of over 45% in size. Put shortly:
as §3

Experiment [19] is described as follows: A CellTox Green Cytotoxicity Assay to monitor cytotoxicity in HEK293 cells - 16 hour (AID 1224888). Further: nearly all actives have a fitted effect of over 35% in size. Put shortly:
as §1

For the compound `CCCC(CCC)C(=O)O`, the Potency entry in [1], in experiment [2], in experiment [4], in experiment [5], in experiment [6] and in experiment [7] was “inactive” throughout. Also, the Potency entry in experiment [8], in experiment [9], in experiment [10], in experiment [11], in experiment [12] and in [13] was “inactive” throughout. Moreover, the Potency result in experiment [14], in experiment [15], in experiment [16], in experiment [17] and in experiment [18] was “inactive” in each case. Further, the outcome in [3] was inactive.
As for `O=c1cc[nH]c(=S)[nH]1`, the Potency entry in experiment [1], in [2], in [4], in [5], in experiment [6] and in experiment [7] was “inactive” each time. Besides, the Potency entry in experiment [8], in experiment [9], in experiment [10], in experiment [11], in experiment [12] and in experiment [13] was “inactive” each time. For the same compound, the Potency entry in experiment [14], in experiment [15], in experiment [16], in experiment [17] and in experiment [18] was “inactive” each time. In addition, in [3], the compound was called inactive.
For the compound `C1N2CN3CN1CN(C2)C3`, the Potency result in experiment [1], in experiment [2], in experiment [4], in [5], in experiment [6] and in [7] was “inactive” throughout. The Potency entry in experiment [8], in experiment [9], in [10], in experiment [11], in [12] and in [13] was “inactive” each time. Further, the Potency result in experiment [14], in experiment [15], in experiment [19], in experiment [17] and in [18] was “inactive” in each case. Further, the compound was called inactive in [3].
Consider `O=C(O)c1cc(N=Nc2ccc(S(=O)(=O)Nc3ccccn3)cc2)ccc1O`, for which the Potency result in experiment [1], in experiment [2], in experiment [4], in experiment [5], in [6] and in [7] was “inactive” throughout. Also, the Potency entry in [8], in experiment [10], in experiment [11], in experiment [12], in experiment [13] and in [14] was “inactive” throughout. For the same compound, the Potency result in experiment [15], in [16] and in experiment [18] was “inactive” each time. For the same compound, the compound was classed as inactive in experiment [3]. Moreover, the Potency is 12.3 µM (active) and 19.5 µM (active) and 16.9 µM (active) in experiment [9]; 11 µM (active) and 21.9 µM (active) in experiment [17].
With `Nc1ccc(C(=O)O)cc1`, the Potency entry in experiment [1], in experiment [2], in [4], in experiment [5], in [6] and in experiment [7] was “inactive” each time. Further, the Potency entry in experiment [8], in [9], in experiment [10], in experiment [11], in experiment [12] and in experiment [13] was “inactive” each time. The Potency entry in [14], in [15], in experiment [19], in experiment [17] and in experiment [18] was “inactive” throughout. The compound was called inactive in [3].
`COc1ccc2[nH]cc(CCNC(C)=O)c2c1`: the Potency entry in experiment [1], in [2], in [4], in [5], in [6] and in experiment [7] was “inactive” throughout. Moreover, the Potency result in [8], in [9], in experiment [10], in experiment [11], in experiment [12] and in experiment [13] was “inactive” throughout. For the same compound, the Potency entry in experiment [14], in experiment [15], in experiment [19], in [17] and in [18] was “inactive” in each case. The result in [3] was inactive.
With `Nc1ccc(S(=O)(=O)c2ccc(N)cc2)cc1`, the Potency entry in experiment [1], in experiment [2], in experiment [4], in [5], in experiment [6] and in experiment [7] was “inactive” in each case. In addition, the Potency entry in experiment [8], in experiment [9], in experiment [10], in experiment [11], in experiment [12] and in experiment [13] was “inactive” in each case. Besides, the Potency result in experiment [14], in experiment [15], in experiment [17] and in [18] was “inactive” each time. Further, in experiment [3], the result was inactive.
For `O=C(O)C(=O)O`, the Potency entry in experiment [1], in experiment [2], in experiment [4], in experiment [5], in experiment [6] and in [7] was “inactive” each time. The Potency entry in [8], in [9], in experiment [10], in experiment [11], in [12] and in [13] was “inactive” each time. Moreover, the Potency result in experiment [14], in experiment [15], in experiment [16], in [17] and in experiment [18] was “inactive” each time. Besides, in experiment [3], the outcome was inactive.
Turning to `C/C=C/c1ccc(OC)cc1`, the Potency entry in experiment [1], in experiment [2], in [4], in [5], in [6] and in experiment [7] was “inactive” throughout. Also, the Potency result in [8], in [9], in experiment [10], in experiment [11], in experiment [12] and in [13] was “inactive” each time. The Potency entry in experiment [14], in [15], in experiment [17] and in [18] was “inactive” in each case. The outcome in [3] was inactive.
For `CC1(C)[C@@H]2CC[C@@]1(C)C(=O)C2`, the Potency entry in [1] is “inactive and 7.56 µM (active)”; in [10], “inactive and 8.49 µM (active)”. For the same compound, the Potency result in [2], in [4], in experiment [5], in experiment [6], in [7] and in [8] was “inactive” in each case. The Potency entry in experiment [9], in experiment [11], in [12], in experiment [13], in experiment [14] and in experiment [15] was “inactive” throughout. Moreover, the Potency entry in experiment [17] and in [18] was “inactive” throughout. In addition, the call in experiment [3] was inactive.
As to `CC(O)CN(CCN(CC(C)O)CC(C)O)CC(C)O` (configuration not stated), the Potency result in experiment [1], in experiment [2], in [4], in [5], in experiment [6] and in experiment [7] was “inactive” each time. Moreover, the Potency result in [8], in [9], in experiment [10], in [11], in [12] and in experiment [13] was “inactive” in each case. The Potency entry in experiment [14], in experiment [15], in [16], in experiment [17] and in experiment [18] was “inactive” throughout. For the same compound, in experiment [3], the call was inactive.
As to `COc1c2occc2cc2ccc(=O)oc12`, the Potency result in experiment [1], in experiment [2], in experiment [4], in experiment [5], in experiment [6] and in experiment [7] was “inactive” throughout. Moreover, the Potency entry in experiment [8], in experiment [9], in experiment [10], in experiment [11], in [12] and in [13] was “inactive” in each case. Further, the Potency entry in experiment [14], in experiment [17] and in experiment [18] was “inactive” in each case. In experiment [3], the call was inactive. The Potency entry in [15] was “inactive and 21.9 µM (active)”.
